Records with an inconclusive call do not appear. Activity calls are given as the source filed them. Calls come from the whole dose curve; as a rule, active = well fitted inhibition curve with a large enough effect; inconclusive = small, poorly fitted or top-dose-only effect; inactive = flat fitted curve, though single readings scatter.
Molecular target: Microtubule-associated protein tau (Homo sapiens) (UniProt P10636)
Assay: Confirmation Concentration-Response Assay for Inhibitors of Tau Fibril Formation, Thioflavin T Binding
Settings: recombinant tau K18 P301L (four-repeat tau fragment) heparin fibrillization, ThT fluorescence
From the text: NIH Molecular Libraries Probe Production Network [MLPCN] NIH Chemical Genomics Center [NCGC] MLPCN Grant: X01 MH083262-01 Assay Provider: Carlo Ballatore, University of Pennsylvania NCGC Assay Overview: The microtubule-associated protein tau is an abundant protein in the axons of neurons that stabilizes microtubules. With its ability to modulate microtubule dynamics, tau contributes directly or indirectly, to key structural and regulatory cellular functions. Particularly important is the influence tau exerts on axonal transport, which allows signaling molecules, trophic factors and other essential cellular constituents to travel along the axons. Under pathological conditions, tau becomes sequestered into insoluble aggregates called neurofibrillary tangles. […] This assay monitors tau fibrillization by Thioflavin T (ThT) fluorescence. […]
For screening, 2 uL/well human K18 P301L (15 uM unlabeled and 0.24 uM Alexa 594-labeled tau, final concentrations) in reagent buffer (100 mM sodium acetate pH 7) was dispensed into black solid 1536-well plates (Grenier) using a solenoid-based dispenser. […] After a 1 hr ambient incubation, the plates were read by an Envision (Perkin Elmer) to monitor ThT fluorescence (450/8 nm excitation and 510/23 nm emission). […]

Chain of Microtubule-associated protein tau (Homo sapiens) (P10636 561-689 P618L limits assumed): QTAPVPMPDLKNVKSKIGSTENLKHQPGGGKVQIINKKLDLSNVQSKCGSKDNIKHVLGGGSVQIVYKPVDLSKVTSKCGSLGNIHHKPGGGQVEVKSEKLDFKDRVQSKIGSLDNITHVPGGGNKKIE

CC(N)[C@H](O)c1ccc(O)c(O)c1 (stereo partly specified)
Potency: 7.94 µM (active)
